Screening data from PubChem BioAssay.
sEH activator: soluble epoxide hydrolase activators, primary screen, biochemical, human sEH; purified human sEH enzymatic activity, activator screen; activation, % at 2 µM; 91,000 compounds, 0.04% hits; in the data active = activation above about 37%
IL1B cytotox: cytotoxicity in IL-1B stimulated HUVEC, primary screen, cytotoxicity control for IL-1B NFkB translocation project, imaging, Hoechst nuclear count, IL-1B stimulus. HUVEC cell count loss. cell count reduction, % at 2 µM. 94,000 compounds, 0.41% hits. AID 845, 2007;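 active = cell count reduction more than 3 SD above the screen-wide mean, cut at about 70% in these data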
sEH inhibitor: soluble epoxide hydrolase inhibitors, primary screen, biochemical, human sEH; recombinant human sEH enzymatic activity assay; inhibition, % at 2 µM; 91,000 compounds, 0.34% hits; AID 707, 2007; in the data active = inhibition above about 80%
NFkB transloc inh: inhibitors of IL-1B driven NFkB p65 nuclear import, primary screen, imaging, HUVEC, IL-1B stimulus, high-content imaging; HUVEC IL-1B NFkB p65 nuclear translocation imaging; inhibition, % at 2 µM; 94,000 compounds, 0.43% hits; AID 796, 2007;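 active = inhibition above about 30% together with a positive call from visual inspection of the well image, limit read from the data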;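 note: nuclear over cytoplasmic p65 intensity ratio measured by imaging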
NFkB transloc pot: enhancers of NFkB p65 translocation in HUVEC – imaging, IL-1B stimulus, high-content imaging, primary screen; HUVEC IL-1B NFkB p65 nuclear translocation imaging; activation, % at 2 µM; 94,000 compounds, 0.3% hits; AID 819, 2007;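 active = activation above 40%, about the mean plus 3 SD, also judged a hit on visual image review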;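 note: percent activation is computed from the nuclear over cytoplasmic p65 intensity ratio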
Cav3 T inh: Cav3.2 calcium influx blockers – cell-based, Fluo-4 calcium fluorescence, FDSS, MLSMR library, primary screen | 100,000 compounds, 4% hits | B-score at 10 µM | Cav3.2-expressing cells; hits give low values | Voltage-dependent T-type calcium channel subunit alpha-1H (Homo sapiens), O95180 | AID 449739, 2010;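 active = single-dose well whose peak fluorescence ratio is a statistical outlier from its plate by either plate-standardised score or position-corrected B-score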
Of the large screens only hits and unclear results are named; the others gave an inactive call. Sampled rows, rich in hits. Any-hit rate of the full collection: about 4.6%.

CCOC(=O)c1sc2nc(CC(=O)OC)nc(N3CCN(c4ccccn4)CC3)c2c1C	Cav3 T inh -2.9
CCN(CC)C(C(=O)Nc1ccc(C(C)C)cc1)c1ccc2c(c1)OCO2 (centres undefined)	sEH activator 38, Cav3 T inh -4.9
O=C(Cn1c(=O)c2c(ncn2Cc2ccccc2)n(Cc2ccccc2)c1=O)N1CCc2ccccc21	none
CCCC(C)C(=O)Nc1ccc2c(c1)OCCO2 (centres undefined)	none
CC1=NN(/C(=N\c2nnc(C)s2)Nc2ccc(C(C)(C)C)cc2)[C@H](c2ccc(C)cc2)S1	Cav3 T inh -5.65
O=C(CSc1cccs1)Nc1ccc2ccccc2c1	Cav3 T inh -5.3
Cc1c(=O)n(OCc2cccc(F)c2)c2ccccc2[n+]1[O-]	none
Cc1nn(Cc2ccccc2)c(C)c1NC(=O)c1cc(-c2cccs2)on1	Cav3 T inh -4.8
Cc1cccc(NC(=O)Cn2nnc(-c3ccc(CN4CCCC4)cc3)n2)c1C	none
CCCCn1c(CNC(=O)Cc2ccccc2)nc2ccccc21	none
Cc1ccc(S(=O)(=O)NCC(=O)NC2CCCCCC2)cc1	NFkB transloc pot inconclusive
C=CCNC(=S)N1CCC(C(=O)c2ccc(OC)cc2)CC1	none
O=C(/C=C/c1ccc([N+](=O)[O-])cc1)NCCSc1ccccc1	Cav3 T inh -3.8
CC(=O)c1cc2c(cc1NS(=O)(=O)c1ccc3c(c1)OCCO3)OCO2	none
CCc1ccc2[nH]c(=O)c(CN(Cc3ccc(OC)cc3)Cc3nnnn3CCOC)cc2c1	none (no result: sEH activator, IL1B cytotox, sEH inhibitor, NFkB transloc inh, NFkB transloc pot)
N#CC1=C(N)NC(SCC(=O)Nc2ccccc2)=C(C#N)C12CCCCC2	Cav3 T inh -5
N#CC1(c2ccccc2)CCCN1C(=O)c1ccco1 (centres undefined)	none
COc1ccc(N(C(=O)Cn2nnc3ccccc32)C2(C(=O)NC3CCCC3)CCCCC2)cc1	none
CC(=Nc1cccc(O)c1)c1sc2ccccc2c1O	NFkB transloc inh 53
CCOC(=O)Cn1nnnc1CN(CCc1ccccc1)Cc1cc2cc(CC)ccc2[nH]c1=O	Cav3 T inh -4.4
Cc1ccc(-c2nn(-c3ccccc3)cc2CN(Cc2ccccc2)C(=O)c2ccco2)o1	NFkB transloc pot 46, Cav3 T inh -4
Cc1cc(SCC(=O)N2CCC(c3noc4ccc(F)cc34)CC2)nc2ccccc12	Cav3 T inh -5
CCS(=O)(=O)N1CCC(C(=O)NCCCN2CCC(Cc3ccccc3)CC2)CC1	none (no result: sEH activator, sEH inhibitor, Cav3 T inh)
Cc1ccc2cc(CN(Cc3ccc4c(c3)OCO4)Cc3nnnn3Cc3ccco3)c(=O)[nH]c2c1	Cav3 T inh -6.7
CCn1c(C(=O)N2CCCC(C(=O)NCCCc3ccccc3)C2)cc2sccc21 (centres undefined)	sEH inhibitor 94
COc1ccc(C2C=C(c3ccc(Br)s3)Nc3ncnn32)cc1OC (centres undefined)	Cav3 T inh -8.7 (no result: sEH activator, IL1B cytotox, sEH inhibitor, NFkB transloc inh, NFkB transloc pot)
CCOc1ccc(S(=O)(=O)NCCC(=O)OC(C)C(=O)N2CCc3ccccc32)cc1 (centres undefined)	Cav3 T inh -4.6 (no result: sEH activator, sEH inhibitor)
Cc1c(C(=O)NCC2CCCO2)oc2ccc(S(=O)(=O)N3CC(C)CC(C)C3)cc12 (centres undefined)	Cav3 T inh -4
CC1CC1C(=O)NCCc1ccc(Cl)cc1 (centres undefined)	none
CCOc1ccccc1NC=C1C(=O)OC(C)(C)OC1=O	none
CCn1cc(SCC(=O)NCc2ccc3c(c2)OCO3)c2ccccc21	Cav3 T inh -3.9 (no result: sEH activator, IL1B cytotox, sEH inhibitor, NFkB transloc inh, NFkB transloc pot)
CN1C=CC2=C(C#N)C(N)C(C#N)(C#N)C(c3ccccc3)C2C1 (centres undefined)	none (no result: Cav3 T inh)
CCOC(=O)c1cnc(Nc2nc3ccccc3o2)nc1CN1CCN(C)CC1	none (no result: Cav3 T inh)
CCC(C)c1cc(S(=O)(=O)N2CCOCC2)ccc1OC (centres undefined)	none
